Screening data from PubChem BioAssay.
Rows were chosen to be rich in hits. Some 12% of all compounds tested hit in one or more screens of this group.
SARS PLP yeast = qHTS of Yeast-based Assay for SARS-CoV PLP; S. cerevisiae expressing SARS-CoV PLpro, growth rescue; Potency, µM (highest dose often 32.9 µM), actives largely listed as activators; hit rate 0.19% among 330,000; AID 485353, 2010; note: nearly all actives have a fitted effect of over 55% in size
NS1 inh = qHTS Assay for Inhibitors of Influenza NS1 Protein Function | AID 2326, 2010 | Potency, µM (series often up to 46.1 µM) | hit rate 0.4% among 270,000; note: actives are rising curves; nearly all actives have a fitted effect of over 50% in size
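In this qHTS, NS1 from influenza A is expressed in budding yeast, where it slows growth. Cells are switched from glucose to 2% galactose medium (pH 6.0, -URA), treated with compound, and growth recovery is read at OD600.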
Shiga toxin inh = A qHTS for Small Molecule Inhibitors of Shiga Toxin; Vero cells, Shiga toxin protein synthesis inhibition reporter; inhibition, % at 38.7 µM; hit rate 9.2% among 290,000; AID 2315, 2010; in the data active = inhibition mostly above about 28%, no sharp cut-off; inactive = mostly below about 43%
Cycloheximide cs = Cycloheximide Counterscreen for Small Molecule Inhibitors of Shiga Toxin; AID 2314, 2010; hit rate 12% among 300,000; cell reporter, cycloheximide protein synthesis inhibition counterscreen; max response, %; in the data active = max response mostly above about 13%, no sharp cut-off; inactive = mostly below about 14%; note: read at 38.3 µM for the half of the compounds with a filed dose
Numbers stand for hits; - = inactive; ? = inconclusive; . = no result shown. Unless noted, calls come from the whole dose curve.

SMILES	SARS PLP yeast	NS1 inh	Shiga toxin inh	Cycloheximide cs
O=[N+]([O-])c1cccnc1Oc1ccc(C2SCCS2)cc1	-	-	73	58
Cc1ccnc2nc(C(=O)Nc3nc4ccccc4s3)nn12	-	-	62	45
O=C(Nc1nccs1)c1sc2ccccc2c1Cl	-	-	78.0	30.1
Cc1ccc(S(=O)(=O)NC(=O)c2ccccc2C)cc1	-	-	-	-
COCc1ccc(C(=O)NC2CCCc3c2cnn3-c2cc(C)cc(C)c2)s1 (centres undefined)	-	-	27	-
C=CCN1C(=O)S/C(=C\c2ccc(N3CCOCC3)cc2C)C1=O	-	-	-	35.2
CCOc1ccc2nc(NC(=O)Cc3cccs3)sc2c1	-	-	84	40
Nn1c(Cc2ccc(F)cc2)n[nH]c1=S	-	.	-	-
Cc1cc(C(=O)COC(=O)CNC(=O)c2ccco2)c(C)n1Cc1ccco1	-	-	-	-
COc1ccc2[nH]c3c(c2c1)CCC/C3=N\N	-	-	-	9.7
Cc1ccc(-c2nc(SCC(=O)NCCN3C(=O)CSC3=O)[nH]c2-c2ccc(C)cc2)cc1	-	-	-	-
Nc1nc2c(c(=O)[nH]1)CN(CCCN1CCOCC1)CN2	.	-	.	.
CNc1cc([N+](=O)[O-])ccc1N/C=C/C(=O)c1ccc2c(c1)OCO2	-	?	124	76
C=C1SC(=Nc2c(C)cc(C)cc2C)N(C(=O)c2sc3ccccc3c2Cl)C12CCCCC2	-	-	-	-
CN(C)C(CNc1ncnc2sccc12)c1ccccc1 (centres undefined)	-	.	-	-
CCn1ccc(C(=O)Nc2ccccc2SC)n1	-	.	88	33
COC(=O)c1ccc(C(NC(=O)c2cccnc2)NC(=O)c2cccnc2)cc1	-	-	66	30
COc1ccc(/C(C)=N/NC(=O)c2cccc(S(=O)(=O)N3CCCC3)c2)c(O)c1	-	.	.	.
CC(C)=NOc1nc(N(C)C)nc(N2CCOCC2)n1	-	-	-	-
COc1ccc(C2C(C(=O)c3cccs3)=C(O)C(=O)N2c2cccc(C)n2)cc1OC (centres undefined)	-	-	31.7	19.5
COc1ccc(-c2nc(SC)n(S(=O)(=O)c3ccccc3)n2)cc1	-	-	96.0	27.9
CC1CCN(CCCCOc2ccc(Cl)cc2)CC1	-	-	-	-
CN(CC(=O)Nc1cccc(F)c1)C(=O)CCNC(=O)c1ccco1	-	.	.	.
O=C1C=C(NC2=CC3OC(c4ccccc4)OCC3OC2=O)CCC1 (centres undefined)	-	-	35.3	27.0
CCOC(=O)C1CCCN(C2=NC(=O)/C(=C/c3ccc(O)c(OC)c3)S2)C1 (centres undefined)	-	-	-	14
SMILES	SARS PLP yeast	NS1 inh	Shiga toxin inh	Cycloheximide cs
Cc1ccc(NC(=O)n2ncc3c(C)cccc32)c(C)c1	-	-	34.3	38.2
CCn1c(NCc2ccco2)nc2ccccc21	-	.	-	-
Cc1ccc(-c2ccc(CCC(=O)O)n2CC2CCCO2)cc1 (centres undefined)	-	-	-	14
CC(NC(=O)C1CCC(C)(C(=O)O)C1(C)C)c1ccccc1 (centres undefined)	-	-	-	-
Cc1oc2c(CN3CCC(C)CC3)c(O)ccc2c(=O)c1-c1ccccc1	-	-	-	-
O=C(CSc1nnc(SCc2cccc3ccccc23)s1)c1ccc2c(c1)OCO2	-	-	-	14
Cc1cc(Nc2ccc(C)c(C)c2)c2ccccc2n1	-	-	-	-
O=C(CCn1c(=O)oc2ccccc21)Nc1ccc2c(c1)OCCO2	-	-	80	71
O=C(NCc1ccco1)c1ccc2ccccc2c1	-	-	79.4	35.5
CC(=O)Nc1ccc(N(C(=O)c2ccco2)C(C(=O)NC2CCCCC2)c2ccccc2)cc1 (centres undefined)	-	-	35	12
O=C(O)c1ccccc1C(=O)Nc1c(-c2ccccc2)nc2ccccn12	-	-	-	27.2
CCCOC(=O)c1ccc(OCC(O)Cn2c(C)nc3ccccc32)cc1 (centres undefined)	-	-	-	-
CCC(=O)N1CCC(c2ccc(OC)cc2)=N1	-	-	38	36
Cc1ccc(-c2cc(C(=O)NCc3ccccn3)c3ccccc3n2)cc1C	-	-	66	31
COc1ccc(C2(C)NC(=O)N(CC(=O)Nc3ccc(C)cc3Br)C2=O)cc1OC (centres undefined)	-	-	-	-
CCN1C(=S)SC(=O)C1=C1C=C(C)N(CCO)C(C)=C1	-	-	125.0	70.6
C(=N\n1cnnc1)/c1cccs1	-	-	-	-
COc1ccc(OC)c(-n2c(Cn3c(-c4ccccn4)nc4ccccc43)n[nH]c2=S)c1	-	.	-	-
OC[C@H]1NC[C@H](O)[C@@H](O)[C@@H]1O	.	.	-	-
CS(=O)(=O)N(CC(=O)N1CCOCC1)c1cccc([N+](=O)[O-])c1	-	-	-	-
CSc1nc2ccc(NC(=O)C3=NN(c4ccccc4)C(=O)CC3)cc2s1	-	.	-	-
O=C(COc1cccc(Cl)c1)Nc1ccc2c(c1)CCC2	-	-	78	38
O=c1c(-c2ccc(Br)cc2)coc2c(CN3CCOCC3)c(O)ccc12	-	-	35.2	22.4
CCOC(=O)c1cnc2cc(F)c(F)cc2c1N1CCOCC1	-	-	-	-
COc1ccc(/C=N/NC(=O)c2cccnc2)c2ccccc12	-	-	-	-
SMILES	SARS PLP yeast	NS1 inh	Shiga toxin inh	Cycloheximide cs
O=S(=O)(Nc1ccc(-n2cnnn2)cc1)c1ccc(F)c(F)c1F	-	-	-	-
CCOc1ccc(/C=C(/NC(=O)c2ccccc2Cl)C(=O)O)cc1	-	-	-	-
Cc1cc2cc(CNC(=O)NC3CCCCC3)ccc2[nH]1	-	?	40	18
Cc1oc(-c2ccc(Cl)cc2)cc1C(=O)/C(C#N)=C/Nc1cccc(OC(F)(F)F)c1	-	-	-	-
CCCC(=O)N1CCN(c2ccc(NC(=O)c3sc4ccccc4c3Cl)cc2)CC1	-	-	-	-
CN(C(=O)CCN1C(=O)c2ccccc2C1=O)c1ccccc1	-	-	-	-
COCCCNc1nc2c(-c3ccc(C)cc3)nnn2c2ccccc12	-	-	71.8	38.5
CC1CCc2nc(NC(=O)c3ccco3)sc2C1 (centres undefined)	-	-	-	-
CCCOC(=O)c1ccc(NC(=O)C2C3C=CC(O3)C2C(=O)O)cc1 (centres undefined)	-	-	-	32
CCOc1ccc2nc(NS(=O)(=O)c3cccs3)sc2c1	-	-	.	-
COc1ccc2nc(NC(=O)Cc3cccs3)sc2c1	-	-	152	51
CC(C)CN1CCC(=O)N(CCOc2ccccc2)CC1	-	-	28	28
O=C(Oc1ccc(-c2nnco2)cc1)N1CCCCC1	-	-	35	25
Cc1ccc(-c2cc3nc(-c4ccccc4)cc(N4CCOCC4)n3n2)cc1	-	?	-	23
